Unmarked numbers belong to inactive results.

From the supplement of paper PMC12808144 come the findings set out here.

One assay concerns Mel-DCC-11. Description: cell viability relative to DMSO control (fraction of DMSO control); higher = less cytotoxic, active = 0.5 or less. The settings on record: 1 µM; 120 h. The procedure, abridged: (§1)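 For 120 h, duplicate wells of 384-well plates held 1 µM of each of 315 approved anti-cancer drugs (TargetMol), spotted acoustically before cells were added in 40 µl per well. Immortalized NHEM-hTERT melanocytes were seeded at 2500/well, and patient-derived Mel-DCC-11 plus its resistant subline Mel-DCC-11-R at 1500/well. The subline was run both without and with 8 µM of its selecting drug, and ATPlite 1step luminescence was read. Viability was normalised to vehicle-treated wells and averaged over the two replicates.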

The subject of the next assay is NHEM-hTERT. The assay is described as above. The note with it: 1 µM; 120 h. The procedure, abridged:
as §1

Another assay deals with Mel-DCC-11-R. Description: cell viability relative to DMSO control (fraction of DMSO control); higher = less cytotoxic, active = 0.8 or less. The settings on record: 1 µM, 120 h. Summed up:
as §1

`CS(=O)(=O)O.Cc1ccc(NC(=O)c2ccc(CN3CCN(C)CC3)cc2)cc1Nc1nccc(-c2cccnc2)n1` [Imatinib Mesylate]: the cell viability is 1.15 in the assay on Mel-DCC-11, 0.965 with NHEM-hTERT, 0.94 with Mel-DCC-11-R (vemurafenib co-treatment 0 µM) and 1.1 in the assay on Mel-DCC-11-R (vemurafenib co-treatment 8 µM).

As to `CC[C@@]1(O)C(=O)OCc2c1cc1n(c2=O)Cc2cc3cc(O)ccc3nc2-1` [10-Hydroxycamptothecin], the cell viability in the assay with Mel-DCC-11 was 0.203 (active); with NHEM-hTERT, 0.731; in the assay with Mel-DCC-11-R (vemurafenib co-treatment 0 µM), 0.478 (active); in the assay with Mel-DCC-11-R (vemurafenib co-treatment 8 µM) it was 0.249 (active).

With `Cl.Cl.Cl.Cl.Cl.Cl.Cl.Cl.c1cc(CN2CCCNCCNCCCNCC2)ccc1CN1CCCNCCNCCCNCC1` [AMD 3100 octahydrochloride], the cell viability with Mel-DCC-11 was 1.17; with NHEM-hTERT it was 1.14; in the assay with Mel-DCC-11-R (vemurafenib co-treatment 0 µM) it was 0.999; in the assay on Mel-DCC-11-R (vemurafenib co-treatment 8 µM), 0.984.

As for `CCN1CCN(Cc2ccc(Nc3ncc(F)c(-c4cc(F)c5nc(C)n(C(C)C)c5c4)n3)nc2)CC1` [Abemaciclib], the cell viability in the assay on NHEM-hTERT was 0.921.

On to `CCN(CC)CCOc1ccc2c(c1)C(=O)c1cc(OCCN(CC)CC)ccc1-2.Cl.Cl` [Tilorone dihydrochloride], for which the cell viability is 1.06 in the assay with Mel-DCC-11, 1.15 with NHEM-hTERT, 0.883 in the assay on Mel-DCC-11-R (vemurafenib co-treatment 0 µM) and 1.15 in the assay with Mel-DCC-11-R (vemurafenib co-treatment 8 µM).

In the case of `O.S=c1nc[nH]c2nc[nH]c12` [6-Mercaptopurine monohydrate], the cell viability in the assay with Mel-DCC-11 was 0.736; in the assay with NHEM-hTERT it was 0.937; in the assay with Mel-DCC-11-R (vemurafenib co-treatment 0 µM) it was 0.725 (active); in the assay on Mel-DCC-11-R (vemurafenib co-treatment 8 µM), 0.881.

`Nc1ccccc1NC(=O)c1ccc(CNc2nccc(-c3cccnc3)n2)cc1` [Mocetinostat]: the cell viability in the assay with NHEM-hTERT was 0.55.

With `Nc1nc(=O)c2c(CCc3ccc(C(=O)N[C@@H](CCC(=O)[O-])C(=O)[O-])cc3)c[nH]c2[nH]1.[Na+].[Na+]` [Pemetrexed Disodium Hydrate], the cell viability with Mel-DCC-11 is 1.02; in the assay with NHEM-hTERT, 0.995; in the assay with Mel-DCC-11-R (vemurafenib co-treatment 0 µM), 1.11; with Mel-DCC-11-R (vemurafenib co-treatment 8 µM), 1.13.

On to `C1=C/COCc2cc(ccc2OCCN2CCCC2)Nc2nccc(n2)-c2cccc(c2)COC/1` [Pacritinib], for which the cell viability in the assay on Mel-DCC-11 is 1.2; in the assay on NHEM-hTERT, 1.04; in the assay with Mel-DCC-11-R (vemurafenib co-treatment 0 µM), 1.46; in the assay on Mel-DCC-11-R (vemurafenib co-treatment 8 µM), 1.06.

With `CO[C@H]1C=CO[C@@]2(C)Oc3c(C)c(O)c4c(O)c(c(/C=N/N5CCN(C)CC5)c(O)c4c3C2=O)NC(=O)/C(C)=C\C=C/[C@H](C)[C@H](O)[C@@H](C)[C@@H](O)[C@@H](C)[C@H](OC(C)=O)[C@@H]1C` [Rifampicin], the cell viability with NHEM-hTERT was 1.03.

Turning to `CCc1cn([C@H]2C[C@H](O)[C@@H](CO)O2)c(=O)[nH]c1=O` [Edoxudine], in the assay on NHEM-hTERT, the cell viability was 0.967.

With `CO[C@H]1C(=O)[C@]2(C)[C@@H](OC)C[C@H]3OC[C@@]3(OC(C)=O)[C@H]2[C@H](OC(=O)c2ccccc2)[C@]2(O)C[C@H](OC(=O)[C@H](O)[C@@H](NC(=O)OC(C)(C)C)c3ccccc3)C(C)=C1C2(C)C` [Cabazitaxel], the cell viability with NHEM-hTERT is 0.692.

For `COc1ccc2c(c1OC)C(=O)O[C@@H]2[C@H]1c2c(cc3c(c2OC)OCO3)CC[NH+]1C.[Cl-]` [Noscapine hydrochloride], the cell viability was 1.12 with Mel-DCC-11, 1.13 with NHEM-hTERT, 1.04 in the assay on Mel-DCC-11-R (vemurafenib co-treatment 0 µM) and 1.13 with Mel-DCC-11-R (vemurafenib co-treatment 8 µM).

As to `c1cn2cc(-c3ccc4cn[nH]c4c3)nc(Nc3ccc(N4CCOCC4)cc3)c2n1` [Entospletinib], the cell viability is 0.988 with Mel-DCC-11, 0.558 with NHEM-hTERT, 0.904 with Mel-DCC-11-R (vemurafenib co-treatment 0 µM) and 0.877 in the assay with Mel-DCC-11-R (vemurafenib co-treatment 8 µM).

Take `Nc1ncn([C@H]2C[C@H](O)[C@@H](CO)O2)c(=O)n1` [Decitabine]: the cell viability was 2.02 with Mel-DCC-11, 0.907 in the assay with NHEM-hTERT, 1.31 with Mel-DCC-11-R (vemurafenib co-treatment 0 µM) and 0.968 in the assay on Mel-DCC-11-R (vemurafenib co-treatment 8 µM).

For the compound `COc1c(OCCCN2CCOCC2)ccc2c1N=C(NC(=O)c1cnc(N)nc1)N1CCN=C21` [Copanlisib], the cell viability with Mel-DCC-11 is 0.966; with NHEM-hTERT, 0.829; in the assay with Mel-DCC-11-R (vemurafenib co-treatment 0 µM), 0.671 (active); in the assay with Mel-DCC-11-R (vemurafenib co-treatment 8 µM), 0.254 (active).

Regarding `CO[C@@]12[C@H](COC(N)=O)C3=C(C(=O)C(C)=C(N)C3=O)N1C[C@@H]1N[C@@H]12` [Mitomycin C], in the assay on NHEM-hTERT, the cell viability is 0.685.

In the case of `CCc1c2c(nc3ccc(OC(=O)N4CCC(N5CCCCC5)CC4)cc13)-c1cc3c(c(=O)n1C2)COC(=O)[C@]3(O)CC.Cl.O.O.O` [Irinotecan hydrochloride trihydrate], the cell viability with NHEM-hTERT is 0.875.

In the case of `NC(=O)c1cccc2cn(-c3ccc([C@@H]4CCCNC4)cc3)nc12` [Niraparib], the cell viability with NHEM-hTERT was 0.932.

In the case of `C[C@@H](Oc1cc(-c2cnn(C3CCNCC3)c2)cnc1N)c1c(Cl)ccc(F)c1Cl` [Crizotinib], in the assay on NHEM-hTERT, the cell viability is 0.986.
